The whole screen tested about 69,000 compounds, of which about 8,600 (12%) showed an effect of 50% or more. The list comes from a sample in which strong results are over-represented; it also holds similar structures and randomly drawn compounds.
Each molecule was assayed on Plasmodium berghei (assay: Screen against P. berghei liver stage (PbLuc), transformed with Luciferase, at 10uM). Conditions: tested at 10 uM.
Format: functional, HepG2

| Compound | INHIBITION [%] |
| --- | --- |
| O=C1CN(C(=O)C2CN(c3ccc(F)cc3)CCO2)CCN1 (centres undefined) | -19.925 |
| CCNc1nc2c(s1)C(=O)CN(C(=O)NCc1ccccc1)C2 | 66.4 |
| O=C(CCn1cccn1)NCCOc1ncc(Cl)cc1Cl | 53.3 |
| Cc1cc2nc(SCC(=O)NC(C)C)n(Cc3ccco3)c(O)c-2n1 | 12.6 |
| Cc1cc(-c2cnc(N3CCNC(=O)C3)nc2-c2ccc(C)o2)on1 | 35.8 |
| CN(Cc1n[nH]c2c1CCCC2)c1nc(C2CC2)nc2c1CCNCC2 | 62.8 |
| Fc1cnc(N2CCO[C@H]3[C@H](OCCN4CCCC4)CC[C@@H]32)nc1 | 4.68 |
| COCCCNC(=O)c1cn(C(C)C)cc2c(=O)[nH]nc1-2 | 14.9 |
| Cc1cc(C2NC(=O)CN2Cc2ccc(Br)cc2)cc(C)c1O (centres undefined) | 60.4 |
| C/C=C(\C)CN1C[C@H](NC(=O)CN2CCCC2=O)[C@@H](c2ccc(C)o2)C1 | 18.3 |
| O=S(=O)(c1ccc(F)cc1)N1CCCC(c2nccs2)C1 (centres undefined) | 13.5 |
| CCOC(=O)C1CCN(c2cc(C(=O)N3CCCCC3)nc(C)n2)CC1 | 9.52 |
| COC[C@H]1CCC[C@H]1Nc1ncnc2c1CCNCC2 | -6.94 |
| O=C(c1ccoc1)N1CCC(NCc2cccnc2)CC1 | 10.2 |
| COCC(=O)NCc1cc(=O)n2c(n1)CN(Cc1nccs1)CCC2 | 44.8 |
| CCc1nnc(CN2CCC(N3CCN(CC)C3=O)CC2)o1 | -27.8 |
| CC(=O)NCC1CCC2(CCN(c3nccc(C4CCCC4)n3)CC2)O1 (centres undefined) | 42.1 |
| COC(=O)NCC(=O)N1CCCC1c1nc(-c2ccccc2F)c[nH]1 (centres undefined) | 60.3 |
| CCN(C(=O)COc1nc(C(C)(C)C)no1)C1CC1 | -1.75 |
| NC(=O)Cn1ccnc1C1CCCN(Cc2ccccc2OC(F)F)C1 (centres undefined) | 46.4 |
| COc1ccc(C(=O)Nc2cccc(C(N)=O)c2)c(OC)n1 | -26.1 |
| CC(O)CN1CCc2[nH]nc(C(c3ccccc3)c3ccccc3)c2C1 (centres undefined) | -12.1 |
| CC(C)N(C)Cc1cnc2n1CCN(C(=O)NC1CCCC1)C2 | 34.1 |
| CC1(C)CC(N(Cc2cccnc2)Cc2cccc(F)c2)CC(C)(C)N1 | 75.3 |
| CNC(=O)c1cn[nH]c1C1(C)CCCN(Cc2nccn2C(C)C)C1 (centres undefined) | 46 |
| O=C(c1cnc(C2CC2)nc1O)N1CCN(Cc2ccccc2F)CC1 | -0.554 |
| CC(=O)Nc1nc(CN2CCOC(Cn3cncn3)C2)cs1 (centres undefined) | 11.6 |

| Compound | INHIBITION [%] |
| --- | --- |
| CN(Cc1noc(C2CC2)n1)C1CCCN(c2cccnn2)C1 (centres undefined) | 5.9 |
| CCN(CC)C(=O)CN1CCc2c(nc(C3CCNCC3)nc2NC)C1 | -3.94 |
| CN(C)c1nccc(N2CCO[C@H]3CN(CC4CCOCC4)C[C@H]32)n1 | 36.8 |
| CO[C@H]1C[C@@H](O)C12CCN(CCOc1ccc(Cl)cc1)CC2 | 44.6 |
| COC(=O)c1sccc1S(=O)(=O)N1CCC(Oc2ncccc2Cl)CC1 | 38.5 |
| CNS(=O)(=O)c1cccc(CNc2ncccn2)c1 | 50.5 |
| CN(C)S(=O)(=O)c1csc(C(=O)N2CCC(C(N)=O)CC2)c1 | 60.1 |
| C1CCC(CNC2CCCN(Cc3noc(C4CC4)n3)C2)CC1 (centres undefined) | 31.6 |
| CCSCc1ccnc(NC(=O)C2CCCO2)c1 (centres undefined) | -4.26 |
| CSC(C)C(=O)N1CCCN(Cc2nccn2C)CC1 (centres undefined) | -5.25 |
| Cc1cnc(C(=O)N2CCC(C(=O)c3cc(F)ccc3F)CC2)cn1 | -121 |
| Cc1cnc(CN2CCN(c3ccc4nncn4n3)C(C)C2)cn1 (centres undefined) | 23.7 |
| NC(=O)NC(=O)C(c1ccccc1)N1CCN(Cc2ccc(Cl)s2)CC1 (centres undefined) | 50.4 |
| Cc1noc(CCCC(=O)N2CCCC2c2ccsc2)n1 (centres undefined) | 0.914 |
| CN1CCN(C(=O)NC2CC2)Cc2cccnc21 | 0.547 |
| CC(C)c1ccc(/C=C/CC(=O)NC2CCN(C(N)=O)CC2)cc1 | 83.5 |
| CCn1cnnc1C1CCN(C(=O)c2ccc3cc[nH]c3c2)CC1 | 30.8 |
| CCOC(=O)N1CCN(C(=O)c2cc(OCC)c3ccoc3c2)CC1 | 58.2 |
| CC(C)c1nn(C)c(N(C)C)c1CNC1CCc2cc(F)ccc21 (centres undefined) | -25.3 |
| COc1cccc(S(=O)(=O)CCN2CCn3c(C)nnc3C2)c1 | -17 |
| Cc1nccn1CCCNc1nccnc1C#N | 12.9 |
| N#Cc1cccc(CN2CCC3(CC2)CC(c2ccncc2)C(=O)N3)c1 (centres undefined) | -1.26 |
| CN1CCC(c2cncc(C(=O)NCc3ccc(F)cc3)n2)CC1 | -3.02 |
| Cc1oc(-c2ccsc2)nc1CNC(C)Cn1cccn1 (centres undefined) | 39.7 |
| NCC(CO)Cc1cccc(OC(F)(F)F)c1 (centres undefined) | -14.5 |
| CCC1=N[C@@]2(CC[C@@H]3CN(CC(C)C)C[C@@H]32)C(=O)N1 | 24.9 |
| Cc1nc2c(c(NCC(O)C(F)(F)F)n1)CCNCC2 (centres undefined) | 93.2 |
